Most compounds without a hit are left out; they make up all but 2.9% or so of the library.
p53 reactivation – qHTS assay for re-activators of p53 using a Luc reporter | H1299 p53-A138V BP100-luciferase reporter, luminescence, 24 h | Potency, µM (highest dose often 92.2 µM), usual class: activators | hit rate 0.063% among 320,000 | AID 504706, 2011; note: nearly all actives have a fitted effect of over 45% in size
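p53-null H1299 cells stably carrying temperature-sensitive p53-A138V and a BP100-luciferase reporter were pinned with compounds (4-point, 1:5 series) and held 24 hrs at 37 deg C. Luminescence was read 10 min after detection reagent.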
ClpP mod – qHTS Assay for Activators of ClpP | ATP-dependent Clp protease proteolytic subunit (Bacillus subtilis (strain 168)), P80244 | purified B. subtilis ClpP, FRET peptide cleavage, 20 min | Potency, µM (series often up to 57.5 µM) | hit rate 1.9% among 340,000 | AID 651965, 2013; active = well fitted falling curve with a large enough effect; inconclusive = small, poorly fitted or top-dose-only effect; inactive = no such curve, though single readings can be large or run the other way; note: the source files actives as falling curves though it sought activators and does not explain the sign; nearly all actives have a fitted effect of over 65% in size
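Buffer: 100 mM Tris/HCl pH8, 100 mM KCl, 0.05% low protease BSA, 2.5% glycerol, 0.01% Tween-20. ClpP 10 microg/mL final; 20 min RT; delta FRET normalized to ADEP and DMSO controls.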
GLP1R cytotox – qHTS of GLP-1 Receptor Inverse Agonists: Cytotox Screen; HEK293 cAMP-luciferase reporter cells, luminescence, 24 h; Potency, µM (highest dose often 38.3 µM), actives largely listed as inhibitors; hit rate 0.13% among 410,000;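 note: loss of luciferase light is scored as toxicity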
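Compound-treated cells are incubated 24 hr at 37 deg C under 5% CO2 after a 12 hour attachment period, then luciferase detection reagent is added and luminescence is measured following 12 min at room temperature; lowered signal indicates toxicity.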
GLP-1R agonist – qHTS of GLP-1 Receptor Agonists. Glucagon-like peptide 1 receptor (Homo sapiens), P43220. HEK293 GLP-1R CRE-luciferase, luminescence, 4-6 h; cells express a hypersensitive GLP-1R form. Potency, µM (titrated, usually from 45.6 µM), usual class: activators. hit rate 0.007% among 380,000
LDHA block – qHTS assay for inhibitors of human lactate dehydrogenase; L-lactate dehydrogenase A chain (Homo sapiens), P00338; hit rate 0.15% among 480,000; activity change, % (values are at about 110 or 230 µM); purified LDHA, NADH/diaphorase-resazurin fluorescence; hits give low values; in the data active = activity change below about -30%; inconclusive = mostly about -25% to -30%
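Human LDH5 (2 nM) was incubated with 0.06 mM NADH and 0.2 mM pyruvate for 5 min at room temperature in Tris pH 7.4. Remaining NADH was coupled through diaphorase/resazurin, and resorufin fluorescence was read at 0 and 20 min.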
GLP-1R inv ag – qHTS of GLP-1 Receptor Inverse Agonists (Inhibition Mode) | Glucagon-like peptide 1 receptor (Homo sapiens), P43220 | HEK293 GLP-1R CRE-luciferase, luminescence, 24 h; GLP-1R form is constitutively active | Potency, µM (series often up to 38.3 µM), most hits filed as inhibitors | hit rate 1.6% among 410,000 | AID 624417, 2012; note: nearly all actives have a fitted effect of over 55% in size
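GLP-1R inverse agonism mode: basal reporter luminescence in engineered HEK293 cells measured after one day of compound exposure at 37 deg C, with a 12 min room-temperature detection step.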
Hits are given with their value; n = inactive; u = inconclusive; x = no result given; [ ] = another dose, or the depositor's remark. Unless noted, calls come from the whole dose curve; as a rule, active = well fitted curve in the direction sought with a large enough effect; inconclusive = small, poorly fitted or top-dose-only effect, or another doubt; inactive = no such curve, though single readings can be large; an effect the other way counts as inactive or inconclusive.

SMILES	p53 reactivation	ClpP mod	GLP1R cytotox	GLP-1R agonist	LDHA block	GLP-1R inv ag
CCNC(=O)C(C)Oc1ccc(Cl)cc1Cl (centres undefined)	n	n	n	n	n	n
Nc1cccc(S(=O)(=O)NC2=NCCC2)c1	n	n	n	n	n	n
Cc1csc2nc(CNS(=O)(=O)c3ccc(-c4ccccc4)cc3)cn12	n	n	n	n	n	n
CC(=O)c1ccc(NC(=O)C(C)N2CCN(C/C=C/c3ccccc3)CC2)cc1 (centres undefined)	n	x	n	n	n	n
Cn1nnnc1Sc1ncnc2scc(-c3cccc(N)c3)c12	x	x	x	x	n	x
CCCCc1ccc(S(=O)(=O)N/N=C(/C)c2ccncc2)cc1	n	32µM	n	n	n	n
CC(C)c1nnc(NC(=O)c2ccc3c(c2)OCO3)s1	n	n	n	n	n	1.1µM
COc1ccc(Cl)cc1C(=O)Nc1sc2c(c1C(N)=O)CCCC2	x	x	x	x	n	x
CCN1CCN(S(=O)(=O)c2ccc(Cl)c(C(=O)Nc3ccccc3N3CCCCC3)c2)CC1	n	x	n	n	n	10µM
CC1(C(=O)NC2CCCCC2)Cc2ccccc2C(=O)N1Cc1ccccc1Cl (centres undefined)	x	32µM	n	x	n	n
Nc1nc(NCc2c(F)cccc2Cl)nn1-c1ccccc1	n	n	n	n	n	n
CCNC(=O)NC(=O)C(C)OC(=O)c1cc(-c2ccco2)nc2ccccc12 (centres undefined)	x	x	x	x	n	x
CCOc1ccc(Nc2nc3cc(S(=O)(=O)CC)ccc3o2)cc1	n	x	u	n	n	u
Cc1ccc(OCC(=O)Nc2ccc(-c3nc4ncccc4o3)cc2)c(C)c1	n	25µM	n	n	n	n
CCN(Cc1ccccc1)c1ccc(/C=N/N=C(N)N)cc1	n	25.1µM	n	n	n	10µM
COc1ccc(Nc2nc3ccccc3nc2NS(=O)(=O)c2ccc(NC(C)=O)cc2)cc1	n	x	n	n	n	n
COC(=O)c1[nH]c2cc(OC)ccc2c1NC(=O)CN1CCN(c2cccc(C)c2)C(C)C1 (centres undefined)	n	n	u	n	n	8.9µM
O=C1C=C(NCc2ccco2)CC(c2ccc(Cl)cc2)C1 (centres undefined)	n	n	n	n	n	n
CC(C)NC(=O)c1cc(-c2cccc(OC(C)C)c2)nc2ccccc12	x	x	x	x	n	x
Cc1nc([N+](=O)[O-])cn1CC(=O)Nc1ccc(F)c(Cl)c1	x	n	n	n	n	n
CC(C)Cc1nc(N2CCN(C(=O)c3ccccc3)CC2)c(C#N)c2c1CCC2	n	32µM	n	n	n	u
NNC(=O)c1cccc(COc2ccc3c(c2)CCC3)c1	u	n	n	n	n	1.1µM
Cn1cc([N+](=O)[O-])c(C(=O)Nc2ccc3nc(-c4ccccc4)[nH]c3c2)n1	22.4µM	u	u	n	n	n
Clc1ccc2c(Cl)cc[n+](CCC3CCCCC3)c2c1	x	n	x	x	-36	x
COc1ccc2[nH]c(=O)c(CN(c3ccccc3)S(=O)(=O)c3ccccc3)cc2c1	u	n	n	n	n	n
SMILES	p53 reactivation	ClpP mod	GLP1R cytotox	GLP-1R agonist	LDHA block	GLP-1R inv ag
C=CCN1C(=O)C(Cc2ccccc2)S/C1=N/N=C/c1cccs1 (centres undefined)	n	n	n	n	n	11µM
COc1ccc(N2CCN(CC(O)COc3ccc(C(C)C)c(C)c3)CC2)cc1 (centres undefined)	x	n	u	x	n	13µM
CC(C)Oc1ccc(C(=O)N/N=C/c2ccc(-c3ccc(S(=O)(=O)Nc4ncccn4)cc3)o2)cc1	n	14µM	n	n	n	n
COc1cccc(CNC(=O)C2CCCN(S(=O)(=O)c3c(C)noc3/C=C/N(C)C)C2)c1 (centres undefined)	n	n	n	n	n	n
C=CCn1cc(/C=N/Nc2nc3ccccc3[nH]2)c2ccccc21	31.6µM	n	u	n	n	u
c1coc(-c2cc(CSc3ccc4c(c3)OCCCO4)no2)c1	x	x	x	x	n	x
COc1ccc2[nH]c3c(c2c1)CCN(C(=O)c1cccc(Cl)c1)C3c1ccc(F)cc1 (centres undefined)	x	n	n	n	n	4.5µM
CCn1nc(C)c(CN2CCc3c([nH]c4ccccc34)C2C(C)(C)C)c1C (centres undefined)	n	x	n	n	n	7.08µM
COc1cc(NC(=O)c2ccc(Cl)cc2)c(OC)cc1NC(=O)CN1CCCCC1	n	x	u	n	n	3.55µM
CCOc1ccccc1NC(=O)Nc1ccc2c(c1)CCC2	n	n	n	n	n	10µM
Cc1ccccc1Nc1nnc(-c2ccc(C)c(S(=O)(=O)N3CCOCC3)c2)c2ccccc12	x	n	n	x	n	n
CCc1ccc(/C=C2/Sc3ccccc3N(CC(=O)NCCCN3CCOCC3)C2=O)cc1	u	n	n	n	n	8.9µM
Cc1ccc(C)c2sc(NC(=O)c3ccc(N4C(=O)CCC4=O)cc3)nc12	n	n	n	n	n	n
C=C(C)c1cccc(C(C)(C)NC(=O)N2CCN(C)CC2)c1	n	n	n	n	n	n
COC(=O)CN1C(=O)[C@H]2[C@@H](/C=C/c3ccccc3)N3C(=O)CN(Cc4ccc(-c5ccccc5)cc4)C(=O)[C@@]3(C)[C@H]2C1=O	n	n	n	n	n	n
CC(C)CN(C(=O)COC(=O)c1ccccc1NCc1ccco1)c1c(N)n(Cc2ccccc2)c(=O)[nH]c1=O	n	28µM	n	n	n	n
c1ccc(CN2CCN(c3nc(-c4ccccn4)nc4ccccc34)CC2)cc1	n	n	n	n	n	n
C=CCn1c(SCC(=O)NC2CCCC2)nnc1-c1ccncc1	n	25µM	n	n	n	n
Cc1cccc(NC(=O)C(C)C(=O)c2ccccc2)c1 (centres undefined)	n	n	n	n	n	n
CCc1ccc(OCC(O)Cn2c(SCCC(C)C)nc3c2c(=O)[nH]c(=O)n3C)cc1 (centres undefined)	x	x	x	x	n	x
